Data taken from PubChem BioAssay (Tox21).
Where “and” joins values, the source holds several entries; their conditions need not be identical. Identical values can stand only once. Some compounds were tested as several samples or in several runs, with calls that do not always agree. Calls of active or inactive are those of the source. Entries that show only a call come without a potency. Unless noted, calls come from the whole dose curve; as a rule, active = well fitted curve in the direction sought with a large enough effect in the repeat runs; inconclusive = weak or mixed curves; inactive = no such curve, though single readings can be large; an effect the other way counts as inactive or inconclusive. Positions of bridges follow the written chain, without caps; N, C: chain ends. Non-standard residues stand in square brackets, D forms with d. Residues, ends and D or L forms follow the SMILES beside them. *: point of attachment. X2 = CC[C@H](C)CCCCC(=O)*; Dab = NCC[C@H](N)C(=O)O

How the values were obtained:
[1] = qHTS assay to identify small molecule antagonists of the thyroid receptor (TR) signaling pathway - cell viability counter screen (AID 743064); note: nearly all actives have a fitted effect of over 50% in size; note: potency is the fitted concentration of half-maximal effect
Method in brief: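 Rat GH3 pituitary tumor cells stably expressing two TR response elements driving luciferase were plated, rested 4 h, then dosed with library compounds and T3 (1 nM final). After 23.5 h at 37 °C, CellTiter-Fluor was added for 30 min and fluorescence recorded.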

[2] = qHTS assay to identify small molecule antagonists of the thyroid receptor (TR) signaling pathway (AID 743065); note: nearly all actives have a fitted effect of over 55% in size; note: potency is the fitted concentration of half-maximal effect
Method in brief: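 GH3.TRE-Luc rat pituitary cells carrying two TR response elements driving luciferase were plated for 4 h, given compound plus 1 nM T3 (final), and incubated 23.5 h at 37 C. ONE-Glo luminescence measured reporter inhibition; CellTiter-Fluor fluorescence tracked cytotoxicity.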

[3] = test system: thyroid hormone receptor (rat, GH3 cells); assay: qHTS assay to identify small molecule agonists of the thyroid receptor (TR) signaling pathway (AID 743066; calls by dose curve)
[4] = biological target: Estrogen receptor (Homo sapiens) (UniProt P03372); assay: qHTS assay to identify small molecule agonists of the estrogen receptor alpha (ER-alpha) signaling pathway using the BG1 cell line (AID 743079); details: BG1Luc4E2 cells, ERE-luciferase agonist, 22 h; activation: at 70.3 µM (top of the series); note: nearly all actives have a fitted effect of over 20% in size; note: potency is the fitted concentration of half-maximal effect
[5] = qHTS assay to identify small molecule antagonists of the estrogen receptor alpha (ER-alpha) signaling pathway using the BG1 cell line (AID 743080; calls by dose curve;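 note: BG1 cells stimulated with 17beta-estradiol alongside compound; nearly all actives have a fitted effect of over 25% in size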; note: potency is the fitted concentration of half-maximal effect)
Method in brief: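 Readout is ONE-Glo luminescence, taken 30 min at room temperature after reagent addition, preceded by a CellTiter-Fluor viability read; BG1-Luc-4E2 cells had received compound and 17beta-estradiol for 21.5 h at 37 C.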

[6] = qHTS assay to identify small molecule antagonists of the estrogen receptor alpha (ER-alpha) signaling pathway using the BG1 cell line - cell viability counter screen (AID 743081);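 note: compound given together with 17beta-estradiol as the ER stimulus; nearly all actives have a fitted effect of over 45% in size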; note: potency is the fitted concentration of half-maximal effect
[7] = qHTS assay to identify aromatase inhibitors - cell viability counter screen (AID 743084);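 note: cells stimulated with testosterone during compound exposure; nearly all actives have a fitted effect of over 55% in size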; note: potency is the fitted concentration of half-maximal effect
[8] = biological target: Aryl hydrocarbon receptor (Homo sapiens) (UniProt P35869); assay: qHTS assay to identify small molecule that activate the aryl hydrocarbon receptor (AhR) signaling pathway (AID 743085); note: nearly all actives have a fitted effect of over 15% in size; note: potency is the fitted concentration of half-maximal effect;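 for activation: HG2L7.5c1 human HepG2 liver cells with stably integrated DRE-driven firefly reporter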
Method in brief: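 Compounds were tested in HepG2 hepatocellular carcinoma cells harbouring a stably integrated luciferase gene under control of 20 DREs. Increased reporter signal after 24 h treatment at 37C was taken as AhR activation.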

[9] = qHTS assay to identify small molecule that activate the aryl hydrocarbon receptor (AhR) signaling pathway - cell viability counter screen (AID 743086); note: nearly all actives have a fitted effect of over 45% in size; note: potency is the fitted concentration of half-maximal effect
Method in brief: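 HepG2-AhR-luc (HG2L7.5c1) cells, 4000/well, were preincubated 5 h at 37C, exposed to compound in qHTS format for 24 hr at 37C, then given CellTiter-Fluor for 30 min; viability was read as fluorescence in the reporter wells.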

[10] = qHTS assay to identify small molecule phospholipidosis (PLD) inducers (AID 1259344; active = well fitted curve in the direction sought with a large enough effect; inconclusive = small, poorly fitted or top-dose-only effect, or another doubt; inactive = no such curve, though single readings can be large; an effect the other way counts as inactive or inconclusive)
Method in brief: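 Cells (HepG2, 900 per well) attach for 4 h, receive LipidTOX Red and compound together, incubate 24 h at 37 C, are fixed 30 min with paraformaldehyde/Hoechst, then imaged at one site per well.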

[11] = biological target: Nuclear receptor subfamily 1 group I member 2 (Rattus norvegicus) (UniProt Q9R1A7); assay: Rat pregnane X receptor (rPXR) activation by small molecules, qHTS assay (AID 1346983); details: rPXR luciferase reporter cells, One-Glo luminescence, 24 h; max activation: stronger effect = higher value; note: nearly all actives have a fitted effect of over 20% in size; note: potency is the fitted concentration of half-maximal effect
Method in brief: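 Cell-based rPXR luciferase reporter assay, 2,000 cells per well, rested 5hr at 37 C before compound addition in DMSO, then 24 hr at 37 C. One-Glo reagent was added and luminescence read after 30 min at room temperature.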

[12] = biological target: Nuclear receptor subfamily 1 group I member 2 (Homo sapiens) (UniProt O75469); assay: CYP3A4 induction through human pregnane X receptor (PXR) by small molecules, qHTS assay (AID 1346984); note: nearly all actives have a fitted effect of over 40% in size; note: potency is the fitted concentration of half-maximal effect
Method in brief: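 Read-out is luminescence after One-Glo addition, following a 3 hr, 37C incubation with Luciferin-IPA CYP3A4 substrate (3uM final). Before that, compounds were on DPX-2 cells (HepG2 co-transfected with PXR element plus CYP3A4-promoter luciferase) for 24 hr at 37C.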

[13] = biological target: Estrogen receptor (Homo sapiens) (UniProt P03372); assay: qHTS assay to identify small molecule antagonists of the estrogen receptor alpha (ER-alpha) signaling pathway (AID 743069; active = well fitted curve in the direction sought with a large enough effect in the signal ratio in the repeat runs, not every such curve was filed as active; inconclusive = weak or mixed curves, or effect the other way; inactive = no such curve, though single readings can be large or run the other way; the % refers to the signal ratio; note: potency is the fitted concentration of half-maximal effect)
Method in brief: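 Screening used a UAS-driven beta-lactamase reporter integrated into HEK293 cells expressing ER-alpha, stimulated with 17beta-estradiol alongside test compounds over 18 hr at 37C; signal came from LiveBLAzer B/G FRET fluorescence.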

[14] = qHTS assay to identify small molecule antagonists of the estrogen receptor alpha (ER-alpha) signaling pathway - cell viability counter screen (AID 743074; calls by dose curve; note: nearly all actives have a fitted effect of over 45% in size)
[15] = biological target: Estrogen receptor (Homo sapiens) (UniProt P03372); assay: qHTS assay to identify small molecule agonists of the estrogen receptor alpha (ER-alpha) signaling pathway (AID 743075; calls by dose curve; note: potency is the fitted concentration of half-maximal effect)
Aromatase (Homo sapiens) = Aromatase (Homo sapiens) (UniProt P11511); assay: qHTS assay to identify aromatase inhibitors (AID 743083); note: nearly all actives have a fitted effect of over 55% in size; note: potency is the fitted concentration of half-maximal effect
[16] = biological target: Nuclear receptor subfamily 1 group I member 2 (Homo sapiens) (UniProt O75469); assay: Human pregnane X receptor (PXR) activation by small molecules, qHTS assay (AID 1346985); note: nearly all actives have a fitted effect of over 40% in size; note: potency is the fitted concentration of half-maximal effect
Method in brief: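 DPX-2 cells (HepG2 co-transfected with a PXR response element and a CYP3A4-promoter luciferase construct) were seeded at 2,000 per well, rested 5 hr at 37C, then exposed to DMSO-dissolved compounds for 24 hr. Activation was read as luciferase luminescence.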

[17] = biological target: Peroxisome proliferator-activated receptor gamma (Homo sapiens) (UniProt P37231); assay: qHTS assay to identify small molecule agonists of the peroxisome proliferator-activated receptor gamma (PPARg) signaling pathway (AID 743094; active = well fitted activation curve with a large enough effect in the signal ratio in the repeat runs, not every such curve was filed as active; inconclusive = weak or mixed curves, or effect the other way; inactive = no such curve, though single readings can be large or run the other way; the % refers to the signal ratio)
Method in brief: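 Agonist activity was taken from a beta-lactamase reporter (FRET substrate, 1 h at room temperature) in HEK293H cells carrying a PPARg UAS-bla construct. Compounds in DMSO were incubated 17 h at 37C after a 5 h cell pre-incubation.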

Sequence of Nuclear receptor subfamily 1 group I member 2 (Rattus norvegicus) (Q9R1A7 whole entry, looked up): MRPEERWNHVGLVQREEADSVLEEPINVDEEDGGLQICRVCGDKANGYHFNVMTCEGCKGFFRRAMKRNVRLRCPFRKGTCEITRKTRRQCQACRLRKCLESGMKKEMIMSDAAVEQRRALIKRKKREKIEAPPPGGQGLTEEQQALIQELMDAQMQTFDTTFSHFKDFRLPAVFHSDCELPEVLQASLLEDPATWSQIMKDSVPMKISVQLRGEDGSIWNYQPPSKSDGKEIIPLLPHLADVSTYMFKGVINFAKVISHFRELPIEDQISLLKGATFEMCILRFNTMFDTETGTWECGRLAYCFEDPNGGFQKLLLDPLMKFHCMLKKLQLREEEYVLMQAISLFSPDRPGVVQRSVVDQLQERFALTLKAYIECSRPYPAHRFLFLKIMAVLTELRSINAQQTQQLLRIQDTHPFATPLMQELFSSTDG
Sequence of Aromatase (Homo sapiens) (P11511 whole entry, looked up): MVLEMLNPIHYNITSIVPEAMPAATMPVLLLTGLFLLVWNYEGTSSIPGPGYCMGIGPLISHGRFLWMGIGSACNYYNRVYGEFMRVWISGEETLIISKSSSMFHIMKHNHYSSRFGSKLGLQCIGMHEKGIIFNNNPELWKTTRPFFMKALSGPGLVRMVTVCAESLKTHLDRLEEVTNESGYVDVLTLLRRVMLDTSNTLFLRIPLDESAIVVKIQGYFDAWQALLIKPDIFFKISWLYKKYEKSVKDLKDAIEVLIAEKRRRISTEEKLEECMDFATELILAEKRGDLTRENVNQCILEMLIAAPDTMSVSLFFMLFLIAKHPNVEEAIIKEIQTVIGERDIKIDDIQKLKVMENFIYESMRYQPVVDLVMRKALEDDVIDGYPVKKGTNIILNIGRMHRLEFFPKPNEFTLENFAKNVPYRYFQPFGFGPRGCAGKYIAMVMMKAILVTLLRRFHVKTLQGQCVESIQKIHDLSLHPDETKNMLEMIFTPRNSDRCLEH
Sequence of Peroxisome proliferator-activated receptor gamma (Homo sapiens) (P37231 whole entry, looked up): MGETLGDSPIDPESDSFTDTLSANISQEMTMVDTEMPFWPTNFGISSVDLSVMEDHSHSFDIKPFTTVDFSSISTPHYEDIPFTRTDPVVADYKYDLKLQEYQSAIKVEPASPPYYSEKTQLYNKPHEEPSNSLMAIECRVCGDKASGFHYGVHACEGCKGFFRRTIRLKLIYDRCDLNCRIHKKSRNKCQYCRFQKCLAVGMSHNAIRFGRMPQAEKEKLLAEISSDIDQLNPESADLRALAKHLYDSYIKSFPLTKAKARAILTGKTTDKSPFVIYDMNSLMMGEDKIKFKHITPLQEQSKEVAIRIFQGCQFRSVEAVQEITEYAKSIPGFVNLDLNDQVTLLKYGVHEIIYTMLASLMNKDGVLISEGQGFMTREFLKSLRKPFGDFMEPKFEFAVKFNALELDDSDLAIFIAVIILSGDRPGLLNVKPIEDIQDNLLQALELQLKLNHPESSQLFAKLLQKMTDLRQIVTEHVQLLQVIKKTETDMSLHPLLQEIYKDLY
Sequence of Estrogen receptor (Homo sapiens) (P03372 whole entry, looked up): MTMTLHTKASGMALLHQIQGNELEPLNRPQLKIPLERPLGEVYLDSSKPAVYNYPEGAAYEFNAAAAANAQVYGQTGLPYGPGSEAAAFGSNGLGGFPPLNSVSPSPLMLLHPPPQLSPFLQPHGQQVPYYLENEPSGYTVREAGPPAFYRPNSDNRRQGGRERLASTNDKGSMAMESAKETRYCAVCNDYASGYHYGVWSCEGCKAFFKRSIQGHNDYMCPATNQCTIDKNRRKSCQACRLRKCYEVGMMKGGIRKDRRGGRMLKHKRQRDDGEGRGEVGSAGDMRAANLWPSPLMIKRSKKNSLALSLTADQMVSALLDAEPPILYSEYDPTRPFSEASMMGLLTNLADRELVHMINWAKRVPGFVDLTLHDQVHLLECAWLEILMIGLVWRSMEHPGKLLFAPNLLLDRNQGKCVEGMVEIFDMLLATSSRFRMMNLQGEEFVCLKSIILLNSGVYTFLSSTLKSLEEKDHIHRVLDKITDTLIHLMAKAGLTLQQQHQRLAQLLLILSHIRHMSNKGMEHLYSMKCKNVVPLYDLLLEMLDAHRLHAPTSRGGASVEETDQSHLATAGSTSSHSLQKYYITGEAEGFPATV
Sequence of Aryl hydrocarbon receptor (Homo sapiens) (P35869 whole entry, looked up): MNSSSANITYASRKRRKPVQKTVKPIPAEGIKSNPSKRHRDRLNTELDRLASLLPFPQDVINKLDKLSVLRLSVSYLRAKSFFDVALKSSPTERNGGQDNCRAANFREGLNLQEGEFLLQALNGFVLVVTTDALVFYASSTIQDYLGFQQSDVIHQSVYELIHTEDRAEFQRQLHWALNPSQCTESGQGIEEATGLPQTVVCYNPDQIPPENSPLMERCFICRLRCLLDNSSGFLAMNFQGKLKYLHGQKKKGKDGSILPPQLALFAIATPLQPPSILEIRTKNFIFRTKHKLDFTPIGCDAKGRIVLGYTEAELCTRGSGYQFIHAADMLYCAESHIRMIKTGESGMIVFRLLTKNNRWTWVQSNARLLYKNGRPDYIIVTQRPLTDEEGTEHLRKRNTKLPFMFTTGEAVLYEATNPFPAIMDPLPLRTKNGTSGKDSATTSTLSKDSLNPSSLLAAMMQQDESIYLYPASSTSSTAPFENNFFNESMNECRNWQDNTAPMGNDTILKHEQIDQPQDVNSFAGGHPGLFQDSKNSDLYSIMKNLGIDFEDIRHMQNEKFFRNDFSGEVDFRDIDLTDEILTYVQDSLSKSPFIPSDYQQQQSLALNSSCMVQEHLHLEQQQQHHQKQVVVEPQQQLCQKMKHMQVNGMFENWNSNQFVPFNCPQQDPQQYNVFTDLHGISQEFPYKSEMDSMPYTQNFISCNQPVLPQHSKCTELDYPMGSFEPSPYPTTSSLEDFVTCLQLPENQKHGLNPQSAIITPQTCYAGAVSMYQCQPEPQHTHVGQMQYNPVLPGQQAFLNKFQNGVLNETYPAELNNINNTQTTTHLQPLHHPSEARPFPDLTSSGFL

Structure (SMILES)	Potency [1]	Potency [2]	Potency [3]	Potency [4]	Potency [5]	Potency [6]	Potency [7]	Potency [8]	Potency [9]	Potency [10]	max activation [11]	Potency [12]	Potency [13]	Potency [14]	Potency [15]	Potency (Aromatase (Homo sapiens))	Potency [16]	Potency [17]	Potency [11]
CO[C@H]1C[C@@H]2CC[C@@H](C)[C@@](O)(O2)C(=O)C(=O)N2CCCC[C@H]2C(=O)O[C@H]([C@H](C)C[C@@H]2CC[C@@H](OCCO)[C@H](OC)C2)CC(=O)[C@H](C)/C=C(\C)[C@@H](O)[C@@H](OC)C(=O)[C@H](C)C[C@H](C)/C=C/C=C/C=C/1C	3.76 µM (active)	0.0027 µM (active)	inactive	inactive	0.0047 µM (active)	21.1 µM (active)	11.9 µM (active)	inactive	11.9 µM (active)	inactive	-9.27% (inactive)	inactive							
COC(=O)[C@H]1[C@H]2C[C@@H]3c4[nH]c5ccccc5c4CCN3C[C@H]2C[C@@H](OC(=O)c2cc(OC)c(OC)c(OC)c2)[C@@H]1OC	26.6 µM (active)	2.11 µM (active) and 21.1 µM (active)		inactive	6.68 µM (active)	inactive	6.68 µM (active) and inactive	13.3 µM (active) and 6.68 µM (active)	inactive	inactive	-18.7% (inactive)		2.39 µM [inconclusive] (active)	inactive	inactive	5.96 µM (active) and 29.8 µM (active)	inactive		
CC(CN1c2ccccc2Sc2cccnc21)N(C)C (stereo unspecified)			inactive	inactive	inactive	inactive	inactive	inactive	inactive	inactive	-2.44% (inactive)	3.98 µM (active)	inactive	inactive		inactive		inactive	
O=C1NCCN1c1ncc([N+](=O)[O-])s1	inactive	inactive	inactive	inactive	inactive	inactive	inactive	inactive		inactive	-1.52% (inactive)			inactive	inactive	inactive	inactive	inactive	
O=C1C(=O)c2ncccc2-c2cccnc21		1.68 µM (active)	inactive		5.96 µM (active)	inactive	inactive	6.68 µM (active)		inactive	-3.81% (inactive)	inactive	inactive	inactive	inactive	23.7 µM (active)		inactive	
O=C(O)CCC/C=C\C[C@@H]1[C@@H](/C=C/[C@@H](O)COc2cccc(Cl)c2)[C@H](O)C[C@@H]1O	inactive	inactive	inactive	inactive		inactive	inactive	inactive	inactive	inactive	-0.0632% (inactive)		inactive	inactive	inactive	inactive	inactive	inactive	
C=C1C(=O)O[C@H]2[C@H]1CC/C(C)=C\CC[C@@]1(C)O[C@@H]21	8.41 µM (active)	7.5 µM (active)			inactive	inactive	18.8 µM (active)	inactive	16.8 µM (active)	inactive	-19.8% (inactive)	inactive	inactive	inactive		21.1 µM (active)			
CCOc1cc(-c2nccc3cc(OC)c(OC)cc23)cc(OCC)c1OCC	29.8 µM (active)		inactive				29.8 µM (active)	2.11 µM (active)	21.1 µM (active)	inactive	5.49% (inactive)	inactive		inactive	inactive			inactive	
S=C1SCN(Cc2ccccc2)CN1Cc1ccccc1	18.8 µM (active)	18.8 µM (active)		26.6 µM (active)		inactive	inactive		inactive	inactive	2.55% (inactive)			inactive	inactive	inactive	14.1 µM (active)		
[O]=[Bi][O]C(=O)[O][Bi]=[O]	inactive	inactive	inactive	inactive	inactive	inactive	inactive		inactive	inactive	-3.15% (inactive)		inactive	inactive	inactive	inactive	inactive		
C#C[C@]1(O)CC[C@H]2[C@@H]3CCC4=CCCC[C@@H]4[C@H]3C(=C)C[C@@]21CC				1.88 µM (active)		inactive	inactive	inactive	inactive	inactive	-4.59% (inactive)	inactive	inactive	inactive	2.39 µM [inconclusive] (active)	inactive		inactive	
CN1CCN2c3ncccc3Cc3ccccc3C2C1 (stereo unspecified)		21.1 µM (active)	inactive			inactive			inactive	inactive	-0.13% (inactive)	15.8 µM (active)		inactive					
C#C[C@]1(O)CC[C@H]2[C@@H]3CCC4=CC(=O)CC[C@@H]4[C@H]3C(=C)C[C@@]21CC	inactive			1.88 µM (active)			inactive	inactive	inactive	inactive		inactive		inactive	2.39 µM [inconclusive] (active)	inactive			7.94 µM (active)
CC[C@H](C)CCCCC(=O)N[C@@H](CCN)C(=O)N[C@H](C(=O)N[C@@H](CCN)C(=O)N[C@H]1CCNC(=O)[C@@H]([C@H](C)O)NC(=O)[C@H](CCN)NC(=O)[C@H](CCN)NC(=O)[C@H](CC(C)C)NC(=O)[C@@H](CC(C)C)NC(=O)[C@H](CCN)NC1=O)[C@@H](C)O (X2-[Dab]T[Dab][Dab][Dab][dL]L[Dab][Dab][dT]; lactam 4-C)	inactive	inactive	inactive	inactive	inactive	inactive	inactive	inactive	inactive	inactive	-4.02% (inactive)		inactive	inactive	inactive	inactive	inactive	inactive	
